In the supplement of paper PMC11732987, “Enantioselective OTUD7B fragment discovery through chemoproteomics screening and high-throughput optimisation” (Communications Chemistry, 2025):

How the values were obtained:
Assay in all cases: log2 ratio of Biotin-Ahx-Ub-VS probe labelling (fragment/DMSO); higher = less target engagement (more negative = stronger competition), active = hit call of the paper (q ≤ 0.05, log2 ratio ≤ -1)
Conditions in all cases: compound concentration: 200 uM; treatment time: 3 h
USP34 = USP34 (UniProt Q70CQ2)
Procedure, shortened: (§1)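 Labelled DUBs from HEK293T lysate were NeutrAvidin-enriched, digested with LysC and trypsin, and run by diaPASEF LC-MS/MS. Before that, each 495 µg sample in Tris/CHAPS/IGEPAL buffer with protease inhibitors was treated in triplicate with fragment at 200 µM or vehicle for 3 h, then with Biotin-Ahx-Ub-VS at 0.5 µM final for 1 h. Values are average log2 ratios of fragment over vehicle by unpaired t-test, based on global-median-normalised Spectronaut label-free quantities from proteins with ≥2 unique peptides.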

USP36 = molecular target: T1, USP36 (UniProt Q9P275)
T1 sequence (whole entry): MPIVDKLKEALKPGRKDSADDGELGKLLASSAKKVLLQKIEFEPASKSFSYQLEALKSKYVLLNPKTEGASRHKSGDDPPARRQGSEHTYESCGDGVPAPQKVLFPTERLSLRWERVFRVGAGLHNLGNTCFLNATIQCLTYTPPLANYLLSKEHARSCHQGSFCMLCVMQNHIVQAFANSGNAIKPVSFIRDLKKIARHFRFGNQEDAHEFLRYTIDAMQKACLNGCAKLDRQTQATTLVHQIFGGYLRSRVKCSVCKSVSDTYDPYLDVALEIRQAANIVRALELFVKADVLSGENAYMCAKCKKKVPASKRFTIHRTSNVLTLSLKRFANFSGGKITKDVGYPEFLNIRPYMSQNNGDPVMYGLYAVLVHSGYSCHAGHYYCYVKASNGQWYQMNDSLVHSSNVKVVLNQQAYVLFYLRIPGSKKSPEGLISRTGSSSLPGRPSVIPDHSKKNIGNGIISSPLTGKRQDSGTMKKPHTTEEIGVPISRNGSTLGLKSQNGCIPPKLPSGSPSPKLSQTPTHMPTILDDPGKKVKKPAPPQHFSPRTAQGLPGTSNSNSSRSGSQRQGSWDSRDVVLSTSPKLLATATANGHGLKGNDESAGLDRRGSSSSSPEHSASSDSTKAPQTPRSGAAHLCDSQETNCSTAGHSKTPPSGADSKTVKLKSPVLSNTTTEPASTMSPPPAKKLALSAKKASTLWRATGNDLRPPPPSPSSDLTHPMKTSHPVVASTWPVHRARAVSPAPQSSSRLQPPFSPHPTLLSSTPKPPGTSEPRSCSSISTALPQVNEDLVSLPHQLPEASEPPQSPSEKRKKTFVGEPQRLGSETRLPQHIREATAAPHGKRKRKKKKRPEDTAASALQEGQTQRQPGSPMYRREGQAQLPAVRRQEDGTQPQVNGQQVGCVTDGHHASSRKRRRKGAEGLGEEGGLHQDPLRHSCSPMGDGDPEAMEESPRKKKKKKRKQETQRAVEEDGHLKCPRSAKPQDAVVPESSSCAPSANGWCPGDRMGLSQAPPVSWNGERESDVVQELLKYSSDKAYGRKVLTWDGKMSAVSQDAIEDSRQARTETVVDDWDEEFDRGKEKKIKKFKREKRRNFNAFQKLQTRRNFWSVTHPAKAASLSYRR
Procedure, shortened: as §1

USP38 = molecular target: T2, USP38 (UniProt Q8NB14)
T2 sequence (whole entry): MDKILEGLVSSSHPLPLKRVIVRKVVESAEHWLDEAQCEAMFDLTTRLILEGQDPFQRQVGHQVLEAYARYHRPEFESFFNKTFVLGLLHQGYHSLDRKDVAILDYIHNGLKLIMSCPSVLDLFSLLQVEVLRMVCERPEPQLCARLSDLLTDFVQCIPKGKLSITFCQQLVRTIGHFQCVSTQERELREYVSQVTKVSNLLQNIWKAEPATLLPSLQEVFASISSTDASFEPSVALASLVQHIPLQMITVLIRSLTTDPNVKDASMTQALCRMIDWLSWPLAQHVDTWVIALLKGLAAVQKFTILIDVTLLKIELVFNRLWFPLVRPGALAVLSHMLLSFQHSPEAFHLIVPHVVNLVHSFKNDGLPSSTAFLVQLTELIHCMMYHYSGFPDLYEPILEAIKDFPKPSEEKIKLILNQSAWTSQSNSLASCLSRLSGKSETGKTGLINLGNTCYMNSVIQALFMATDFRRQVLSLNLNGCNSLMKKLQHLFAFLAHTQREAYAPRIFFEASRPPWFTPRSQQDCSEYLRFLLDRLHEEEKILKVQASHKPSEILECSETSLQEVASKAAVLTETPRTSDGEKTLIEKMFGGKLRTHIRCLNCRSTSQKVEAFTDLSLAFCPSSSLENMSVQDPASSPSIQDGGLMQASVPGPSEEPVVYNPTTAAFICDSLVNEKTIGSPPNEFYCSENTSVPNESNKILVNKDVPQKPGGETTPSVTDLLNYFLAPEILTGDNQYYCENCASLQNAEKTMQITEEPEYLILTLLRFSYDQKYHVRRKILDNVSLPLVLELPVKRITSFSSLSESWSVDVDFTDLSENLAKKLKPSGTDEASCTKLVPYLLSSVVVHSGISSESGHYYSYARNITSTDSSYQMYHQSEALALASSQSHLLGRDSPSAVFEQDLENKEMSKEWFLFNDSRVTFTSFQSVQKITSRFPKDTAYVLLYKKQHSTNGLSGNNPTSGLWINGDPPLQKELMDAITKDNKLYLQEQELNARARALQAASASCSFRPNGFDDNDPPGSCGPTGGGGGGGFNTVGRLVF
Procedure, shortened: as §1

USP39 = molecular target: T3, USP39 (UniProt Q53GS9)
T3 sequence (whole entry): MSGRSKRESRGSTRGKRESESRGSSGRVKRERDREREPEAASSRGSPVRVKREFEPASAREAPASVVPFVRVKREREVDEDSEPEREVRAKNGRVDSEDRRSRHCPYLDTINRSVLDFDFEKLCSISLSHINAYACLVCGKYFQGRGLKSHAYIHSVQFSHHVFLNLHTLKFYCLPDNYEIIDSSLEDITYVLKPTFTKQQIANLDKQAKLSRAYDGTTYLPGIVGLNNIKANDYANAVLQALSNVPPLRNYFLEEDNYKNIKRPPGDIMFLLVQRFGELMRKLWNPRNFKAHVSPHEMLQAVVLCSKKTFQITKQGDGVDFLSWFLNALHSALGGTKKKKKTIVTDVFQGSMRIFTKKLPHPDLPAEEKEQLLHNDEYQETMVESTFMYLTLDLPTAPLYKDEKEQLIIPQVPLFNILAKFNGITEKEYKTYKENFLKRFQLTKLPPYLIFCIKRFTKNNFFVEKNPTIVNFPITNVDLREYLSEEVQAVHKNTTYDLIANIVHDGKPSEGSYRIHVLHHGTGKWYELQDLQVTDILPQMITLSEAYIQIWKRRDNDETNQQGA
Procedure, shortened: as §1

USP4 = molecular target: T4, USP4 (UniProt Q13107)
T4 sequence (whole entry): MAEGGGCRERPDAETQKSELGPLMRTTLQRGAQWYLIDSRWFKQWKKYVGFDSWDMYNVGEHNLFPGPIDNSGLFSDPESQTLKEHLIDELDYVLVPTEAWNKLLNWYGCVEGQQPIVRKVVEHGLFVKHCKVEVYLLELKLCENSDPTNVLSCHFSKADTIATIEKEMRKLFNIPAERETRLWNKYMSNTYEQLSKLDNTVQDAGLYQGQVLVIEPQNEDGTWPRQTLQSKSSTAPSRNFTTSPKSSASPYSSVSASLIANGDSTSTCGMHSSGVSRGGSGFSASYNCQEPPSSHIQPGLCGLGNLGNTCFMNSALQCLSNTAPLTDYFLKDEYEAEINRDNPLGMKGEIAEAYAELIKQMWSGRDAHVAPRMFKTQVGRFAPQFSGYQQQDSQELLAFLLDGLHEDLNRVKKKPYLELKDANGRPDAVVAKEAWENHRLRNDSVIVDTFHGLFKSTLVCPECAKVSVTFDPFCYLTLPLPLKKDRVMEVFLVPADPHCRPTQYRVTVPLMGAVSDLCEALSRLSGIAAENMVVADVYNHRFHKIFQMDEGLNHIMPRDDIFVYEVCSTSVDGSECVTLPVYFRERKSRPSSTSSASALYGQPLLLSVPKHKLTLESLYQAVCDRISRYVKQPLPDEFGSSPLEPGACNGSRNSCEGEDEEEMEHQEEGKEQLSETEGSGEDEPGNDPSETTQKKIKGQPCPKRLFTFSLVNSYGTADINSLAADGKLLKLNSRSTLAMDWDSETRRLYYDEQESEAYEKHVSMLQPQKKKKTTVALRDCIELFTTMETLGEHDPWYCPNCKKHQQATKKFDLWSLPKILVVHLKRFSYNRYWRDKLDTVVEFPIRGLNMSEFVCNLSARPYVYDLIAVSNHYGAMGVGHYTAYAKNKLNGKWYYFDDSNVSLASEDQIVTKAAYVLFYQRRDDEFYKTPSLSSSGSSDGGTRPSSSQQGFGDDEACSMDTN
Procedure, shortened: as §1

Measured: log2 ratio of Biotin-Ahx-Ub-VS probe labelling

Sequence of USP34 (Q70CQ2 whole entry, the tested form may be a part): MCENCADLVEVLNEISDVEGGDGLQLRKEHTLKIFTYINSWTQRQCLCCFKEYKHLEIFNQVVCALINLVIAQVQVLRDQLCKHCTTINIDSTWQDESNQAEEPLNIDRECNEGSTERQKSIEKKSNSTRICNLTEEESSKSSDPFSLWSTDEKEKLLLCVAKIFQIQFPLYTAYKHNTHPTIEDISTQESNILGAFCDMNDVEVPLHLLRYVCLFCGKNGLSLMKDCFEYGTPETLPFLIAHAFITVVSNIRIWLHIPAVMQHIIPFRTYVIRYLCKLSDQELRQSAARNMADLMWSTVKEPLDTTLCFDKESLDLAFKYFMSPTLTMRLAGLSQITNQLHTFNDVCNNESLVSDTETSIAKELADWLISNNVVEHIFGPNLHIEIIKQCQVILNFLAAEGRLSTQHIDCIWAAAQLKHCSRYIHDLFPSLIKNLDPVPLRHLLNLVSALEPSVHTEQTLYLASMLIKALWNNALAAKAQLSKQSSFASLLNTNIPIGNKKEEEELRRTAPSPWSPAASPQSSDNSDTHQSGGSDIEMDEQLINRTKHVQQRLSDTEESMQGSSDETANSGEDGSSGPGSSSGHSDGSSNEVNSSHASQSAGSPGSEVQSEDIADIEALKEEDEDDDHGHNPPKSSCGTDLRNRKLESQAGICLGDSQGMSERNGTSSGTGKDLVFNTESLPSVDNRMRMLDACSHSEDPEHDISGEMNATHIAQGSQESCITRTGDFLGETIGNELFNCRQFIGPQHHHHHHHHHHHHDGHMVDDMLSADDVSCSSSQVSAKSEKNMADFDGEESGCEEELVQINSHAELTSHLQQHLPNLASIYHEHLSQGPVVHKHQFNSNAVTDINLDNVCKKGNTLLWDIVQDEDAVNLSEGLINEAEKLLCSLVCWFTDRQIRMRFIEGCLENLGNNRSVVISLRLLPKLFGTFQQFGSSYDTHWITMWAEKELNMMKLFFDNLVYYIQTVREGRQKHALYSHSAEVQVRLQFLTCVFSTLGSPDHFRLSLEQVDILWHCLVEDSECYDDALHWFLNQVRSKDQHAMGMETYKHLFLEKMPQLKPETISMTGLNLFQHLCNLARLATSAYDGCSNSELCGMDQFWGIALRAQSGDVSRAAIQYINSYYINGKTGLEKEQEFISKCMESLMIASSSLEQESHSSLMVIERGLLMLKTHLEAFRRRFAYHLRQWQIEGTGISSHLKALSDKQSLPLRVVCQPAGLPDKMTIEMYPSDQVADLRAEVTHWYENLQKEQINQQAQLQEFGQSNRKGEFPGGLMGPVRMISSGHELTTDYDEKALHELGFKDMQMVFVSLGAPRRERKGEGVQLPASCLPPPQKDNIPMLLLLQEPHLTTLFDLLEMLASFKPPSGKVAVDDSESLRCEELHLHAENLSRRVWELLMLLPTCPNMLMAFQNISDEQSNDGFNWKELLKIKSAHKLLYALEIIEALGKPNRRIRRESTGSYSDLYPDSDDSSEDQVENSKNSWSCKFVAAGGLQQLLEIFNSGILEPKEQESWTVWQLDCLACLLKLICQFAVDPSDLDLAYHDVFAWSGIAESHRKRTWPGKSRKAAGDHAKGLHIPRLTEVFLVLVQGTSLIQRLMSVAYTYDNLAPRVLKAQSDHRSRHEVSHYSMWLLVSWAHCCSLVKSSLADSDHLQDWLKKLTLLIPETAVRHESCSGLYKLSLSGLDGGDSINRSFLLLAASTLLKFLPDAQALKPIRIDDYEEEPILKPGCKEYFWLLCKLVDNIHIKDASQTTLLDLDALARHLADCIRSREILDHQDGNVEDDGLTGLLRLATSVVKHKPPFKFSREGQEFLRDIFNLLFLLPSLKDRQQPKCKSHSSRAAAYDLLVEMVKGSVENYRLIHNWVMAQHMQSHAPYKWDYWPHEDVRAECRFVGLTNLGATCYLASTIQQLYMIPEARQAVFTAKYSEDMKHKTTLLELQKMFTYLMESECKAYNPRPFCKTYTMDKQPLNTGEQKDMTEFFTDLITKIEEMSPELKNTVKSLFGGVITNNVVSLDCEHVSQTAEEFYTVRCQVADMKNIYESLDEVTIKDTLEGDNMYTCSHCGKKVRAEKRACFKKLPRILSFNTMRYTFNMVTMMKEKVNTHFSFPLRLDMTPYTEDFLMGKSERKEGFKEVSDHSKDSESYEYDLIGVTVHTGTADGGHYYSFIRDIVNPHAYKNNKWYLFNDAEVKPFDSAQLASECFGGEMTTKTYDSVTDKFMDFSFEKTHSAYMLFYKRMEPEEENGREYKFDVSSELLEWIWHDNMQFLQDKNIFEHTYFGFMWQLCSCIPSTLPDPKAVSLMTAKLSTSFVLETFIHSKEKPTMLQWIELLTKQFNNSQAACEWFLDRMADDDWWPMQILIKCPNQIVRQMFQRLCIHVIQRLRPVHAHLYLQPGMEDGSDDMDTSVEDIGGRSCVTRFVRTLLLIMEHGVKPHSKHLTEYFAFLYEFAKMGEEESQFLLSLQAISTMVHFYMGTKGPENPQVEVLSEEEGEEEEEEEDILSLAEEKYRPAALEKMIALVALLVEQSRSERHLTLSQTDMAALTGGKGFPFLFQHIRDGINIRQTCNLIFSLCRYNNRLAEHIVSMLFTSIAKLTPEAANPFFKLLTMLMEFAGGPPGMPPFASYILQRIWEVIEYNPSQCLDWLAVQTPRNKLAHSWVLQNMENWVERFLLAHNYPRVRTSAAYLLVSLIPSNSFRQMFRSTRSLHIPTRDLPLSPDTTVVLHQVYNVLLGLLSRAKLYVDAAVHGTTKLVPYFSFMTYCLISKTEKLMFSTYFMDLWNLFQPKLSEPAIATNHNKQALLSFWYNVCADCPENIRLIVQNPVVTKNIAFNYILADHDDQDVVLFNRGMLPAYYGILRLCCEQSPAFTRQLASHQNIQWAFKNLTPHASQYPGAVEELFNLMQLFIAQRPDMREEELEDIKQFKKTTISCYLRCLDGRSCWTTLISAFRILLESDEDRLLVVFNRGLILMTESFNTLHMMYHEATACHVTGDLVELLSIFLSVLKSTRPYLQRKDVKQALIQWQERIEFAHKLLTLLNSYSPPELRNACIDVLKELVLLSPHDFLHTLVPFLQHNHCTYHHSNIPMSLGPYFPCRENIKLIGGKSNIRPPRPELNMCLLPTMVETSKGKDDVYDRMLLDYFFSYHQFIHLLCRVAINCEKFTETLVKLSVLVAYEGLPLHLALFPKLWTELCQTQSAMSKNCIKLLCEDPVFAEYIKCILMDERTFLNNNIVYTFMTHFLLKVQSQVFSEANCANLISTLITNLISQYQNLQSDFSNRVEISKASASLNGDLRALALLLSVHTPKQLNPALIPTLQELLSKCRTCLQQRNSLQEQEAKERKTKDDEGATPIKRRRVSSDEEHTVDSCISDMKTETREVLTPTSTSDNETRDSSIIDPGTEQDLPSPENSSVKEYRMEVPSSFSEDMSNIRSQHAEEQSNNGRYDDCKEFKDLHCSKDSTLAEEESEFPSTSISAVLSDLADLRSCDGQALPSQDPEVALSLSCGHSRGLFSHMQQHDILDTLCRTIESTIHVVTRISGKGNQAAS

O=C(CCl)N1CCC(OCc2ccccc2F)CC1
inactive: USP34 -0.138 | USP36 0.169 | USP38 0.211 | USP39 0.264 | USP4 -0.121
